Assay outcomes as filed in PubChem.
A selection: hits, their analogues and other compounds. The true share with any hit is near 3.5%.
SARS 3CLpro inh – SARS-CoV 3CLpro protease inhibition; recombinant SARS-CoV 3CLpro, quenched FRET peptide cleavage; inhibition, % at 6 µM; 290,000 tested, 0.14% active; AID 1706; in the data active = inhibition above about 12%
BoNT-F LC inh – inhibitors of Botulinum neurotoxin F light chain protease | inhibition, % at 10 µM | Multiplex microsphere protease cleavage assay, flow cytometry | AID 588497 | 360,000 tested, 0.22% active; in the data active = inhibition above about 35%, passing the limit was not always enough; inconclusive = no clear call, values can overlap the other calls; note: plate controls were buffer without enzyme for full effect and enzyme alone for no effect
Anthrax LF inh2 – anthrax lethal factor protease inhibition | P15917 | multiplex microsphere protease cleavage assay, LF | inhibition, % at 10 µM | 360,000 tested, 0.12% active | AID 588501; note: plate controls were buffer without enzyme for full effect and enzyme alone for no effect
Target sequence (P15917 whole entry, looked up): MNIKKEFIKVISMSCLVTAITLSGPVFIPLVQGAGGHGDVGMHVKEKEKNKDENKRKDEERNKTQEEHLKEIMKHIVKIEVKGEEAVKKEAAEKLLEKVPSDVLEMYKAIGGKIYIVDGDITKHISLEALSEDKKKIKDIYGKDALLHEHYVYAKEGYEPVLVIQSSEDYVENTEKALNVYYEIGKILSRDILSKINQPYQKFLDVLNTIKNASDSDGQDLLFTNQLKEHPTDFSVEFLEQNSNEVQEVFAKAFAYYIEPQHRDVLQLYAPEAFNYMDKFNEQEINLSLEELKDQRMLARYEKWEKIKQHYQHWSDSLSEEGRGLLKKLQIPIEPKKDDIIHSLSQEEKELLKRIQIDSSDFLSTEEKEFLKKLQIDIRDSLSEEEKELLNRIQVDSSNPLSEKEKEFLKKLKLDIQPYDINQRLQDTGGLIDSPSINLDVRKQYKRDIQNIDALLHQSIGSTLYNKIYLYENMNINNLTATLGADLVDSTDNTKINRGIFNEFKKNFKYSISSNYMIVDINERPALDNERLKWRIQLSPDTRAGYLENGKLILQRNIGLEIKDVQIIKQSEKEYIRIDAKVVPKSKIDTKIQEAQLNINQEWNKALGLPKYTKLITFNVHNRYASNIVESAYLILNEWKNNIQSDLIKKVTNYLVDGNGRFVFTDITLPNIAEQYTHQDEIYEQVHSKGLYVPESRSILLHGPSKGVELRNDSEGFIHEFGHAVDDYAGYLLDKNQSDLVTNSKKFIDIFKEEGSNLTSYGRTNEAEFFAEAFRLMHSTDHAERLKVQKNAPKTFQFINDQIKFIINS
BoNT A protease – blocks Botulinum neurotoxin A light chain protease. inhibition, % at 10 µM. 360,000 tested, 0.17% active. AID 588499. multiplex microsphere protease substrate cleavage, flow cytometry; note: plate controls were buffer without enzyme for full effect and enzyme alone for no effect
Autofluor counter – flagged as autofluorescent in microsphere protease counterscreen; compound autofluorescence counterscreen, microsphere flow cytometry; hits give high values; fluorescence intensity (concentration not given with the values); 360,000 tested, 3.1% active; AID 624483; in the data active = fluorescence intensity above about 16000; inconclusive = no clear call, values can overlap the other calls
* = called active by the depositor. Cut-off read from the data, not from the text of the source, unless noted: active = inhibition above about 30%; inconclusive = no clear call, values can overlap the other calls; inactive = below that.

How did O=C(CN(Cc1ccccc1)S(=O)(=O)c1ccc2c(c1)OCCO2)Nc1ccc2c(c1)OCCO2 do in these assays?
SARS 3CLpro inh: 4; BoNT-F LC inh: -5; Anthrax LF inh2: -7; BoNT A protease: 0; Autofluor counter: 4248

What do the screens show for `CC(=O)Nc1ccc2c(c1)C(C)(C)C(C)N2C` (configuration not stated)?
SARS 3CLpro inh: -2

How did CN(C)c1ccc(NC(=O)COC(=O)CCC(=O)c2ccc(F)cc2)cc1 do in these assays?
SARS 3CLpro inh: -3; BoNT-F LC inh: -6; Anthrax LF inh2: -3; BoNT A protease: -1; Autofluor counter: 21300*

Results for CC(=O)Nc1cccc(NC(=O)Nc2ccc(C(C)=O)cc2)c1 ?
SARS 3CLpro inh: -5; BoNT-F LC inh: 25; Anthrax LF inh2: 0; BoNT A protease: -1; Autofluor counter: 4198

What do the screens show for `CCOC(=O)C1CCN(C(=O)CCNC(=O)c2cc(OC)c(OC)c(OC)c2)CC1`?
SARS 3CLpro inh: -1; BoNT-F LC inh: -1; Anthrax LF inh2: -4; BoNT A protease: -1; Autofluor counter: 16426*

How did O=C(N/N=C/c1ccc(Br)o1)c1cccnc1 do in these assays?
SARS 3CLpro inh: 2; BoNT-F LC inh: -3; Anthrax LF inh2: 1; BoNT A protease: -1; Autofluor counter: 2455

How did Cc1cc(C(=O)N/N=C/c2ccco2)n[nH]1 do in these assays?
SARS 3CLpro inh: 1; BoNT-F LC inh: -3; Anthrax LF inh2: -2; BoNT A protease: 0; Autofluor counter: 1988

What do the screens show for `O=C(c1cc2nc(-c3ccc(F)cc3)cc(C(F)(F)F)n2n1)N1CCOCC1`?
SARS 3CLpro inh: -1; BoNT-F LC inh: 3; Anthrax LF inh2: -7; BoNT A protease: 0; Autofluor counter: 3650

What do the screens show for `O=C(CCCCCn1c(=S)[nH]c2ccccc2c1=O)N1CCOCC1`?
SARS 3CLpro inh: 5; BoNT-F LC inh: 0; Anthrax LF inh2: 1; BoNT A protease: 0; Autofluor counter: 4155

How did O=C(Cc1ccccc1)N/N=C/c1ccc2c(c1)OCO2 do in these assays?
SARS 3CLpro inh: 1; BoNT-F LC inh: 3; Anthrax LF inh2: 2; BoNT A protease: -1; Autofluor counter: 3448

How did CCOC(=O)C1CCN(c2c(NCCCN(CC)c3ccccc3)c(=O)c2=O)CC1 do in these assays?
SARS 3CLpro inh: 7; BoNT-F LC inh: -1; Anthrax LF inh2: 0; BoNT A protease: inconclusive; Autofluor counter: 21430*

What do the screens show for `COc1ccc(N(C(=O)c2ccccc2OC)C2C=CS(=O)(=O)C2)c(OC)c1` (configuration not stated)?
SARS 3CLpro inh: 0; BoNT-F LC inh: -5; Anthrax LF inh2: 1; BoNT A protease: 0; Autofluor counter: 10717

What do the screens show for `COc1cccc(-c2cc(C(=O)NCCN3CCOCC3)no2)c1`?
SARS 3CLpro inh: -1; BoNT-F LC inh: -5; Anthrax LF inh2: 0; BoNT A protease: -3; Autofluor counter: 17375*

What do the screens show for `CN=C1SC(CC(=O)Nc2cc(Cl)ccc2Cl)C(=O)N1C` (configuration not stated)?
SARS 3CLpro inh: 5; BoNT-F LC inh: 7; Anthrax LF inh2: 0; BoNT A protease: 2; Autofluor counter: 21833*

Results for COc1ccc(N(CC(=O)NCCSC2CCCCC2)S(C)(=O)=O)c(OC)c1 ?
SARS 3CLpro inh: 6; BoNT-F LC inh: -10; Anthrax LF inh2: -1; BoNT A protease: inconclusive; Autofluor counter: 18476*

How did CCOC(=O)Nc1nn(-c2ccc(C)cc2)c(=O)c(C#N)c1C do in these assays?
SARS 3CLpro inh: 5; BoNT-F LC inh: -1; Anthrax LF inh2: 3; BoNT A protease: 0; Autofluor counter: 4226

How did CC1=C(C(=O)Nc2ccccc2)C(c2cccc([N+](=O)[O-])c2)Nc2nc3ccccc3n21 (configuration not stated) do in these assays?
SARS 3CLpro inh: -5; BoNT-F LC inh: -3; Anthrax LF inh2: -2; BoNT A protease: -3; Autofluor counter: 23880*

How did Cn1c(Cc2ccc3c(c2)OCO3)nnc1SCC(=O)NC1CCCC1 do in these assays?
SARS 3CLpro inh: 0

What do the screens show for `COc1ccccc1N1CCN(C(=O)CCC(=O)O)CC1`?
SARS 3CLpro inh: 4; BoNT-F LC inh: -8; Anthrax LF inh2: -1; BoNT A protease: -1; Autofluor counter: 5048

Results for CSc1nc(N2CCOCC2)c2ccccc2n1 ?
SARS 3CLpro inh: -4; BoNT-F LC inh: 0; Anthrax LF inh2: 0; BoNT A protease: -1; Autofluor counter: 23367*

What do the screens show for `Cc1ccc(S(=O)(=O)NCc2ccc3c(c2)cc(C)n3C)cc1`?
SARS 3CLpro inh: 2; BoNT-F LC inh: -110; Anthrax LF inh2: -74; BoNT A protease: 81*; Autofluor counter: 1200

Results for O=S(=O)(NCC1CCCO1)c1ccc(-c2ccc(Cl)cc2)cc1 (configuration not stated) ?
SARS 3CLpro inh: 2; BoNT-F LC inh: -6; Anthrax LF inh2: 1; BoNT A protease: -1; Autofluor counter: 4723

Results for C/C(=N\Nc1cc(-c2ccccc2)nc(-c2ccc(Br)cc2)n1)c1cccc(N)c1 ?
SARS 3CLpro inh: 1; BoNT-F LC inh: -13; Anthrax LF inh2: -5; BoNT A protease: -6; Autofluor counter: 17624*

How did Cc1cc2ncn(-c3ncnc4scc(-c5ccccc5)c34)c2cc1C do in these assays?
SARS 3CLpro inh: -1; BoNT-F LC inh: -5; Anthrax LF inh2: 0; BoNT A protease: inconclusive; Autofluor counter: 24244*

What do the screens show for `OCCN1CCN(c2ncnc3nc[nH]c23)CC1`?
SARS 3CLpro inh: -1; BoNT-F LC inh: -9; Anthrax LF inh2: -6; BoNT A protease: -1; Autofluor counter: 4403

How did C=CCn1c(O)c(C(CC)=Nc2ccccc2NC(C)=O)c(=O)[nH]c1=O do in these assays?
SARS 3CLpro inh: -4; BoNT-F LC inh: -5; Anthrax LF inh2: 5; BoNT A protease: 0; Autofluor counter: 8842

What do the screens show for `CC1(C)CC(=O)c2c(O)cc(OCc3ccc(Br)cc3)cc2O1`?
SARS 3CLpro inh: 0; BoNT-F LC inh: 2; Anthrax LF inh2: -3; BoNT A protease: 2; Autofluor counter: 22502*

What do the screens show for `COCCn1c(-c2ccc(OC)cc2)nc2oc3cc(OC)ccc3c(=O)c2c1=O`?
SARS 3CLpro inh: -1; BoNT-F LC inh: -5; Anthrax LF inh2: -3; BoNT A protease: -3; Autofluor counter: 20954*

Results for COc1ccccc1Nc1nc2ccc(C)cc2n2cnnc12 ?
SARS 3CLpro inh: -3; BoNT-F LC inh: -16; Anthrax LF inh2: 4; BoNT A protease: -7; Autofluor counter: 3576

How did COc1ccccc1C(=O)NCCCN1CCCC1=O do in these assays?
SARS 3CLpro inh: 3; BoNT-F LC inh: 7; Anthrax LF inh2: -6; BoNT A protease: 5; Autofluor counter: 20201*

Results for CCOC(=O)/C(=C/C=C/c1ccccc1)NC(=O)c1ccccc1 ?
SARS 3CLpro inh: 0; BoNT-F LC inh: -2; Anthrax LF inh2: 1; BoNT A protease: -1; Autofluor counter: 2589

What do the screens show for `O=C(Nc1cccn(Cc2c(Cl)cccc2Cl)c1=O)c1ccccc1Cl`?
SARS 3CLpro inh: 2; BoNT-F LC inh: -5; Anthrax LF inh2: -6; BoNT A protease: inconclusive; Autofluor counter: 21806*

Results for Cc1cnc(C(=O)Nc2ccc3c(c2)CCC3)cn1 ?
SARS 3CLpro inh: -4; BoNT-F LC inh: 1; Anthrax LF inh2: 2; BoNT A protease: 2; Autofluor counter: 3505
